# Screen size: about 360,000 compounds; about 4,500 (1.2%) were called active. The sample holds actives, similar compounds and a random draw of the others, so the mix is not that of the screen. A number with no mark means an inactive call. Cut-off read from the data, not from the text of the source: active = inhibition above about 30%; inactive = the rest.
# Assay: inhibition of GDH and TPI enzymes – biochemical, absorbance, full deck, artefact control for M. tuberculosis FBA inhibitor project, primary screen (AID 588335);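 note: 0% = DMSO wells and 100% = wells lacking the enzyme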
# Settings: GDH-TPI coupled enzyme counterscreen, NADH absorbance; at 4.8 µM; active compounds read high
row,SMILES,inhibition
1,N#CC1(Nc2ccc3c4c(cccc24)CC3)CCCCC1,18.6%
2,Oc1cccc(CCc2ccccn2)c1,7.36%
3,CC1C=CCC2C(=O)N(c3cccc(C(=O)N4CCCCCC4)c3)C(=O)C12 (stereo not given),5.39%
4,CCc1nc2cccnc2n1-c1ccc(C(=O)O)cc1,0.86%
5,CCCOc1cccc(C(=O)Nc2nnn(CCC)n2)c1,3.11%
6,COc1ccc(C(=O)/C=C/c2ccc(-c3ccccc3)cc2)cc1CSCC(=O)O,37.5% (active)
7,CCOC(=O)c1sc(-c2cccc([N+](=O)[O-])c2)cc1N,5.1%
8,Cn1ccc(=Nc2ccc(NC(=O)c3ccc(N=c4ccn(C)c5ccc([N+](=O)[O-])cc45)cc3)cc2)cc1,13.7%
9,CC(=O)c1sc(NC(=O)c2ccc(C)cc2)nc1C,31.3% (active)
10,O=C(NCc1ccco1)/C(=C/c1ccco1)NC(=O)c1ccccc1,-7.41%
11,NS(=O)(=O)c1ccc(CNC(=O)c2ccc(Cl)cc2[N+](=O)[O-])cc1,-1.13%
12,COc1ccc(Cl)cc1C(=O)NNC(=S)NC(=O)/C=C/c1ccco1,5.35%
13,O=C(N/C(=C\c1ccc([N+](=O)[O-])cc1)C(=O)N1CCOCC1)c1cccc(Br)c1,28.7%
14,O=C(Nc1ccc2c(c1)nc1n2CCCCC1)c1cc(S(=O)(=O)N2CCOCC2)ccc1Cl,-14.1%
15,Cc1cc(C)cc(C(=O)NCC(=O)OCC(=O)N2CCCCC2)c1,-3.76%
16,O=C(NC1CCC(O)CC1)c1ccc(S(=O)(=O)NCc2ccco2)cc1 (stereo not given),11.2%
17,Cn1c(CC(=O)NNC(=O)c2ccccc2F)nc2ccccc21,-6.69%
18,Cc1nc(-c2ccccc2)sc1C(=O)/C=C/c1ccccc1,31.8% (active)
19,CC(C(=O)N(C)CC(=O)Nc1ccccc1C(F)(F)F)N1C(=O)c2ccccc2C1=O (stereo not given),-1.08%
20,O=C(COc1ccc2oc3c(c2c1)CCCC3)Nc1ccccn1,-3.77%
21,O=C(NCCN1CCN(Cc2ccccc2)CC1)c1cc2c(=O)[nH]c3ccccc3c2s1,24.2%
22,COc1ccc(O)c(C(=O)c2cnc3onc(C(C)C)c3c2)c1,5.83%
23,CC(CO)(CO)NC(=O)c1ccc(=O)[nH]n1,8.64%

row,SMILES,inhibition
1,CC1CCc2c(sc(NC(=O)c3ccc(Cn4cc(Br)cn4)o3)c2C(N)=O)C1 (stereo not given),7.5%
2,CCOC(=O)c1c(/N=C/c2cc(C)ccc2O)sc2c1CCC2,9.89%
3,CC(C)(C)c1csc(NC2=NS(=O)(=O)c3ccccc32)n1,36.1% (active)
4,O=C(O)CCn1cc(C=C2C(=O)NC(=S)NC2=O)c(-c2cccc(Br)c2)n1,-11.4%
5,CCN(CC)c1ccc(/C=N/NC(=O)CNC(=O)c2cccs2)cc1,31.4% (active)
6,Cc1cccc(C)c1NC(=O)CNC(=O)c1ccc2c(c1)OCCO2,-1.08%
7,CCCn1c(=S)[nH]c2ccc(C(F)(F)F)cc21,2.44%
8,C[C@@H]1CN([C@H](C)CO)C(=O)c2cc(Br)cnc2O[C@@H]1CN(C)Cc1cncnc1,13.4%
9,CCN(CC)c1ccc(/C=N/Nc2nc(C)cc(=O)[nH]2)cc1,37.7% (active)
10,COc1ccccc1-n1ccnc(SCC(=O)NC2CCCCC2)c1=O,7.32%
11,Cc1ccc(/C=N/NC(=O)Cn2ccc(C(F)(F)F)n2)o1,7.37%
12,O=c1c2sccc2nc(SCc2cc(=O)n3ccccc3n2)n1-c1ccc(Br)cc1,32.1% (active)
13,Cc1cc[n+](-c2[nH]c(=O)sc2/C=N/NC(=O)c2ccccc2[O-])cc1C,30.5%
14,O=C(N/N=C/c1ccsc1)c1cc(O)cc(O)c1,4.09%
15,COc1ccccc1/C=C1\SC(=O)N(CCC(=O)N(C)C2CCS(=O)(=O)C2)C1=O (stereo not given),26.5%
16,COc1ccc(C(N)c2csc(NC(=O)Nc3cccc(C(F)(F)F)c3)n2)cc1 (stereo not given),-1.33%
17,CCCCn1c(N)c(N(CCOC)C(=O)c2sc3ccccc3c2Cl)c(=O)[nH]c1=O,0%
18,O=C(CCNS(=O)(=O)c1ccc(Br)s1)NCc1ccccc1Cl,-5.73%
19,NC(=O)CCC(NS(=O)(=O)c1ccc(Cl)cc1)C(=O)NCc1ccccc1Cl (stereo not given),5.93%
20,Cc1ccc(/C=N/NC(=S)NC2CCCCC2)o1,32.4% (active)
21,COc1ccc2ccccc2c1CNCc1ccccn1,-14.6%
22,Cc1cccc(C)c1NC(=S)N(Cc1cccnc1)Cc1ccccc1Cl,0.63%
23,O=C(Nc1ccc(OCC(=O)N2CCOCC2)cc1)c1cc(F)c(F)cc1Cl,6.18%

row,SMILES,inhibition
1,CC1CC(=NNC(=O)C2COc3ccccc3O2)CC(C)(C)C1 (stereo not given),-8.18%
2,CN1CCN(C(=O)/C(=C\c2cccs2)NC(=O)c2cccs2)CC1,30.9% (active)
3,Clc1cc(-c2ccc(/C=N/n3cnnc3)o2)ccc1Br,18.6%
4,COc1ccc(/C=N\NC(=O)c2sc(N)nc2C)cc1OC,40.4% (active)
5,CCN1C(=NCCc2cccnc2)N[C@@H](c2ccccc2)[C@H](C(=O)OC)[C@H]1C,-8.4%
6,Cc1ccccc1OCCOc1ccc([N+](=O)[O-])cc1/C=N/n1cnnc1,3.11%
7,COc1cccc(C(=O)N/N=C(\C)c2cccc(NC(=O)c3ccc(F)cc3)c2)c1OC,-1.01%
8,OC(c1ccccc1)c1nc(-c2cnc3ccccc3c2)cs1 (stereo not given),-3.54%
9,CC(C)Cc1nc(Cl)c(C#N)c2c1CCC2,-7.66%
10,NC(=O)Cn1cc(/C=N\NS(=O)(=O)c2ccccc2)c2ccccc21,8.87%
11,CCCc1nc(N2CCN(C)CC2)c2sc(=S)n(-c3ccccc3)c2n1,11.9%
12,O=C(/C=C/c1ccco1)Nc1ccc(Oc2ccccc2)cc1,38% (active)
13,Cc1ccc(-c2cc(C(=O)NN)n[nH]2)o1,-4.43%
14,O=C(NC(=S)Nc1ccccc1C(=O)O)c1ccc(-c2ccc(Br)cc2)o1,40.9% (active)
15,Cc1ccc(NC(=O)/C(=C\c2ccccc2)NC(=O)c2ccco2)cc1,21.3%
16,O=C(Nc1cccc(F)c1)[C@@H]1CCCN1,-7.69%
17,O=C(/C=C/c1ccc(Cl)c([N+](=O)[O-])c1)c1ccc(O)cc1,40.7% (active)
18,Cn1nccc1/C=N\NC(=O)c1ccc(Cl)cc1,-10.2%
19,CCOC(=O)c1c(CC(C)C)csc1/N=C/C1=C(O)CCCC1=O,-3.83%
20,COc1ccc(/C=C/C(=O)OCC(=O)NC2CCCCCC2)cc1OC,27.3%
21,COc1cc(C(=O)NN(CCC#N)C2=NS(=O)(=O)c3ccccc32)cc(OC)c1OC,4.46%
22,COc1cc(/C=N/Nc2nn3cnnc3c3ccccc23)cc(OC)c1OC,43.1% (active)
23,Cn1c(=O)c2c(nc(N3CCCCCC3)n2CC(O)COc2ccc(Cl)cc2)n(C)c1=O (stereo not given),3.88%

row,SMILES,inhibition
1,COc1cc(S(=O)(=O)N2CCN(C(=O)C3CC3)CC2)ccc1NC(C)=O,7.35%
2,Cc1c(NC(=O)C(=O)N/N=C/c2cccs2)c(=O)n(-c2ccccc2)n1C,6.43%
3,CCc1ccc(NC2Nc3cc(C)nn3S2)cc1 (stereo not given),3.7%
4,CCn1c(O)c(N=NC(=O)c2cccc(S(=O)(=O)N3CCCCC3)c2)c2ccccc21,4.32%
5,COc1ccc(N/N=C2/CCCCC2=O)cc1,1.13%
6,CCCNS(=O)(=O)c1ccc(CCC(=O)NCc2cccnc2)cc1,1.83%
7,COc1cccc(N2CCN(C3CC(=O)N(c4ccc(Cl)cc4)C3=O)CC2)c1 (stereo not given),-9.65%
8,O=C(NCc1ccco1)/C(=C\c1cccc([N+](=O)[O-])c1)NC(=O)c1ccco1,16.8%
9,CC(C)(C)c1ccc(S(=O)(=O)NC(=O)C2(C)CCN2C(=O)CC2CC2)cc1 (stereo not given),0.89%
10,Cc1cccc(CCNS(=O)(=O)c2ccc(S(=O)(=O)NC3CCCC3)cc2)c1,10.9%
11,Cn1c(=O)n(C)c2cc(CNc3ccc(N4CCOCC4)c(C(=O)O)c3)ccc21,8.39%
12,COC(=O)c1ccc(NC(=O)C23CC4CC(C2)CC(n2cnc(Cl)n2)(C4)C3)cc1,7.31%
13,O=C(NC1CCCCC1)C1CCC(CNS(=O)(=O)c2ccccc2)CC1 (stereo not given),-8.09%
14,CCOC(=O)c1c(C)[nH]c(C)c1C(=O)COC(=O)/C=C/c1cccc([N+](=O)[O-])c1,5.36%
15,Cn1c(=NC(=O)c2ccco2)sc2cccc(F)c21,51% (active)
16,Cc1cccc(C(=O)OCC(=O)NCC(C)C)c1O,2.88%
17,CC1CCN(C2=NC(=O)/C(=C/c3cn[nH]c3-c3ccccc3)S2)CC1,33.8% (active)
18,CCOc1cc(C2/C(=C(/O)c3ccc(S(=O)(=O)N4CCCCC4)cc3)C(=O)C(=O)N2CCOC)ccc1O (stereo not given),0.74%
19,COc1ccc2[nH]c3c(c2c1)CCN1C(=O)C(CC(=O)NCc2cccc(C(F)(F)F)c2)C[C@H](C(=O)N2CCOCC2)[C@@]31C (stereo not given in full),-0.94%
20,O=C(COc1ccc2c3c(c(=O)oc2c1)CCCC3)NCC(O)c1ccccc1 (stereo not given),10.6%
21,CN(C(=O)COC(=O)c1cc(=O)[nH]c2ccccc12)C1CCCCC1,10.5%

# — PubChem BioAssay AID588335 (The Scripps Research Institute Molecular Screening Center, 2011)
